The list is not random: actives were taken first. Their share in the collection is about 9.5%.
Tau fibril ThT = inhibitors of human tau fibril formation, thioflavin T binding; 270,000 tested, 2.1% active; Potency, µM (titrated, usually from 57.4 µM), for inactives: top-dose activity, negative = inhibition, most hits filed as inhibitors; P10636; AID 1460; recombinant tau K18 P301L, heparin-induced fibrillization, ThT fluorescence; note: nearly all actives have a fitted effect of over 55% in size
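Heparin-induced fibrillization of the P301L-mutant K18 repeat-domain fragment of human tau was followed by ThT binding in quantitative high-throughput format.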
Tau fluor cs = counter-screen for tau fibril formation inhibitors | tau K18 P301L Alexa594 fluorescence, heparin fibrillization | Potency, µM (series often up to 57.7 µM), for inactives: top-dose activity change, negative = decrease | 280,000 tested, 0.93% active | AID 1463; note: nearly all actives have a fitted effect of over 55% in size
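Human tau K18 P301L (15 uM unlabeled, 0.24 uM Alexa 594-labeled) in 100 mM sodium acetate pH 7 with 20 uM heparin, 6 hr at 37 C. ThT 30 uM added, 1 hr ambient; Alexa 594 FP and total fluorescence read at 555/632 nm.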
HPGD inh = inhibitors of human 15-hydroxyprostaglandin dehydrogenase (HPGD); AID 894; 150,000 tested, 4.3% active; purified HPGD, NADH fluorescence kinetic, PGE2 substrate; P15428; Potency, µM, inactives show at the top dose activity change, negative = inhibition, usual class: inhibitors; active = well fitted inhibition curve with a large enough effect, not every such curve was filed as active; inconclusive = small, poorly fitted or top-dose-only effect, or another doubt; inactive = no such curve, though single readings can be large or run the other way
Target sequence (P15428 whole entry, looked up): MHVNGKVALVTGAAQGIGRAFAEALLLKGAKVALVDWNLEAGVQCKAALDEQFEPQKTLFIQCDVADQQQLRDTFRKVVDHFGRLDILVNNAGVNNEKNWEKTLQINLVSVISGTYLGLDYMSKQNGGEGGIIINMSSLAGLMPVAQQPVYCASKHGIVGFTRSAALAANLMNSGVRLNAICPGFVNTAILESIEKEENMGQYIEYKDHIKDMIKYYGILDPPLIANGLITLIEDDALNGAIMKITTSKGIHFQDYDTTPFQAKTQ
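NADH formation kinetics: reaction with 30 uM PGE2 and 1 mM NAD+ (final), 20 nM enzyme, Tris-HCl pH 8 with Tween 20, after 15 min compound preincubation at room temperature. Fluorescence change, last versus first of five reads.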
ALDH1A1 block = ALDH1A1 (human) enzyme inhibition | P00352 | Purified ALDH1A1, NADH fluorescence, propionaldehyde substrate | Potency, µM (doses to about 75.3 µM), for the others: at the highest dose activity, negative = inhibition, most hits filed as inhibitors | 220,000 tested, 7.3% active | AID 1030; active = well fitted inhibition curve with a large enough effect, not every such curve was filed as active; inconclusive = small, poorly fitted or top-dose-only effect, or another doubt; inactive = no such curve, though single readings can be large or run the other way;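 note: plate controls were no enzyme wells and a reference inhibitor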
NPSR antag = antagonists of human neuropeptide S receptor cAMP signaling; AID 1461; 220,000 tested, 1% active; CHO-NPSR cells, cAMP TR-FRET, antagonist mode; Potency, µM (series often up to 38.3 µM), for the others: at the top dose activity change, negative = inhibition, hits mostly inhibitors; note: nearly all actives have a fitted effect of over 50% in size
Target sequence (Q6W5P4 whole entry, looked up): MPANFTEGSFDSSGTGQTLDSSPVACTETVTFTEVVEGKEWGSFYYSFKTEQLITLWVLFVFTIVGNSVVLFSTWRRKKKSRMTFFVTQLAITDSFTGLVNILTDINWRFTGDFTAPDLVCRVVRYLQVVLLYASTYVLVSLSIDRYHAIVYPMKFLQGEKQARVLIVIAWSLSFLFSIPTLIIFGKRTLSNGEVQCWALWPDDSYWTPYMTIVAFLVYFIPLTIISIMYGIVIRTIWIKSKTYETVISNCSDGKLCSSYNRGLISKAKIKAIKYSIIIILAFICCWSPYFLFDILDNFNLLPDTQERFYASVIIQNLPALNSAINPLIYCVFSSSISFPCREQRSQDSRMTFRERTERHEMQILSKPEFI
Tau FP inhib = inhibitors of human tau fibril formation | AID 1468 | P10636 | K18 P301L tau heparin fibrillization, Alexa594 FP, 6 h | 280,000 tested, 0.39% active | Potency, µM (top dose mostly 57.7 µM), for inactives: at the top dose activity, negative = inhibition, actives largely listed as inhibitors; note: nearly all actives have a fitted effect of over 55% in size
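Compound effects on tau fibrillization are measured by Alexa 594 fluorescence polarization (ex 555, em 632 nm). K18 P301L tau is used at 15 uM with 0.24 uM labeled tracer, and 20 uM heparin induces aggregation over 6 hr at 37 C.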
Active calls of the source: *; u = inconclusive; x = not tested or not shown; [ ] = remark or other dose. Unless noted, calls come from the whole dose curve; as a rule, active = well fitted curve in the direction sought with a large enough effect; inconclusive = small, poorly fitted or top-dose-only effect, or another doubt; inactive = no such curve, though single readings can be large; an effect the other way counts as inactive or inconclusive. Unless noted, % is set by controls: 0 for no effect and ±100 for the full control effect; potency is the fitted concentration of half-maximal effect.

SMILES	Tau fibril ThT	Tau fluor cs	HPGD inh	ALDH1A1 block	NPSR antag	Tau FP inhib
Cc1ccc(SCC(=O)c2ccc(CC(=O)O)s2)cc1	u	-13%	x	x	-1%[7.67 µM]	-7%
CC(C)Cn1c(=O)c(-[n+]2ccccc2)c([O-])c2ccccc21	0%	-1%	x	2.8µM*	24%	-2%
O=C(CCOc1ccccc1)Nc1ccc([N+](=O)[O-])cc1	u	-15%	x	-1%	-18%	0%
Cc1ccc(N2C(=O)C(CC(=O)Nc3cccc(F)c3)N(C3CC3)C2=O)cc1 (stereo unspecified)	2%	-5%	x	20µM*	-1%	1%
Nc1nc(NCc2ccco2)nc(N2CCCCC2)c1[N+](=O)[O-]	-7%	-4%	-5%	4µM*	16%	6%
COc1cc2c(cc1OC)n(CC(=O)Nc1ccc(C)cc1C)c(=O)n1nc(-c3ccccc3)nc21	-4%	-7%	x	x	x	-17%
Cc1c(NC(=O)c2cc(=O)[nH]c(=O)[nH]2)c(=O)n(-c2ccccc2)n1C	-1%	-7%	0%	-10%	20%[7.67 µM]	-3%
CC(=O)c1ccc(O)c(CN(C2CCCCC2)C2CCCCC2)c1O	x	x	-9%	26%[13.5 µM]	x	x
Cc1ccc(C(=O)NNC(=S)NC(=O)COc2ccccc2)cc1	-20%	-3%	-15%	18µM*	-15%[46.1 µM]	5%
CC(=O)c1ccc(NC(=O)COc2ccc3c(c2)OCO3)cc1	u	-12%	x	3%	4%	0%
CN1CCS/C1=C/C=C1\SC(=S)N(CC(=O)O)C1=O	16µM*	-20%	x	11µM*	29%	-6%
O=C(Cc1cccs1)N/N=C/c1ccccc1	-11%	-13%	x	x	-6%	-9%
O=C(CCN1CCC(c2ccc(Cl)s2)=N1)c1ccc(Cl)s1	u	-20%	x	3.2µM*	-6%	1%
Clc1ccc(OCc2nnc(SCc3nnc(-c4ccccc4)o3)o2)c(Cl)c1	13%	12%	7.9µM*	u	u	4%
Cc1ccc(N2C(=O)[C@@H]3[C@H](C2=O)C2c4ccccc4C=CN2[C@@H]3C(=O)c2ccco2)cc1 (stereo partly specified)	25µM*	-22%	32µM*	4.5µM*	-10%[46.1 µM]	u
O=C(CSc1ncnc2[nH]ncc12)Nc1cccc(Oc2ccccc2)c1	-13%	u	x	20µM*	-27%	u
CCOC(=O)CC(NC(=O)c1cccc2c1C(=O)N(Cc1cccnc1)C2)c1ccc(OCC)c(OC)c1 (stereo unspecified)	-16%	-22%	x	u	-18%	-7%
O=[N+]([O-])c1cccc(/C=N\N=C2c3ccccc3-c3ccccc32)c1O	5µM*	u	28µM*	-7%	-27%[46.1 µM]	8%
CCN(CC)CCCCn1c(-c2ccccc2)nc2c(N(CCOC)CCOC)nc(C)nc21	-3%	-6%	u	u	x	4%
O=C(O)/C=C/C(=O)NCCNc1ncc(C(F)(F)F)cc1Cl	-6%	0%	x	28µM*	11%	3%
CCC(=O)N1c2ccccc2C(C)(c2ccccc2)CC1(C)C (stereo unspecified)	u	-7%	x	x	x	-8%
Nc1nc2c(c(=O)[nH]1)C(c1ccccc1)C1=C(N2)c2ccccc2C1=O (stereo unspecified)	6.3µM*	u	x	x	-1%	6%
Cc1cc(C(F)(F)F)c2c(N)c(C(=O)Nc3c(Cl)cccc3Cl)sc2n1	-17%	-13%	x	x	x	3%
COc1cccc(CN2C(=O)CN(C3CCCCC3)C(=O)C2c2ccc(OC)c(OC)c2)c1 (stereo unspecified)	2%	-1%	x	x	x	4%
COc1ccc(NS(=O)(=O)c2cc(NC(=O)C3CC3)ccc2N2CCCCC2)cc1	-8%	u	x	-11%	13µM*	u
SMILES	Tau fibril ThT	Tau fluor cs	HPGD inh	ALDH1A1 block	NPSR antag	Tau FP inhib
CCn1nnc(NC(=O)c2sc3ccccc3c2Cl)n1	-3%	-9%	-17%	3.2µM*	6%[46.1 µM]	-5%
Cc1oc(-c2ccccc2)cc1C(=O)Nc1ccc2ccccc2c1	-1%	8%	u	32µM*	-19%[46.1 µM]	0%
COc1ccc(Br)cc1C(=O)NC(=S)Nc1ccc(Cl)c(C(=O)O)c1	u	-6%	x	18µM*	-27%	-3%
CCCCS(=O)(=O)N1CCc2nc(-c3ccccc3)c3c(c2C1)CO[C@@H](C)C3	4%[11.5 µM]	-1%[11.6 µM]	-12%	19%[13.5 µM]	x	-2%[11.6 µM]
Brc1ccc(-c2cn3cc(Cc4ccccc4)sc3n2)cc1	u	-27%	x	x	x	-14%
Cc1noc(NS(=O)(=O)c2ccc(NC(=O)CCn3c(=O)oc4ccccc43)cc2)c1C	5%	4%	-19%	4µM*	-8%[46.1 µM]	0%
COc1ccc(OC)c(NC(=O)c2nc(S(=O)(=O)Cc3ccc(F)cc3)ncc2Cl)c1	13µM*	u	x	x	x	1%
CCc1ccc(NC(=O)CC2C(=O)N(c3ccc(C)cc3)C(=O)N2C2CCCC2)cc1 (stereo unspecified)	-1%	-24%	x	x	x	2%
Cc1ccc(CC2SC(=O)NC2=O)cc1Cl (stereo unspecified)	-7%	-2%	-22%	32µM*	u	0%
CC(C)c1ccc(CN2CCN(C(=O)CCl)CC2)cc1	1%	8%	x	0.56µM*	-15%	0%
CC(=O)N1CCc2cc(Br)cc(S(=O)(=O)N3CCN(c4cccc(C(F)(F)F)c4)CC3)c21	-12%	-16%	x	x	x	u
CCCCCN1N=C(C)CC1=O	u	-7%	x	0.63µM*	0%	-3%
[O-]/C(=C(\C(=S)Nc1ccc(SC(F)F)cc1)[n+]1ccccc1)c1cc(Cl)ccc1Cl	-11%	-20%	x	u	-34%	-5%
COc1ccccc1OCCCCN1CCN(C(c2ccccc2)c2ccccc2)CC1	3%	5%	-19%	u	-52%	-2%
Cc1cc2cc(CN(CCCO)S(=O)(=O)c3cccc4nsnc34)c(=O)[nH]c2cc1C	-5%	-2%	-12%	-1%	-5%[46.1 µM]	-1%
Cc1ccc(-c2nc3ccccc3c(=O)n2Cc2ccccc2)cc1	6%	8%	-3%	16µM*	-12%	-2%
Cn1c(=O)[nH]c(=O)c2c1nc(SCCN1CCCCC1)n2CCCc1ccccc1	-7%	5%	28µM*	u	6%[46.1 µM]	-4%
O=C(CSc1nnc2ccccn12)Nc1ccc(S(=O)(=O)N2CCOCC2)cc1	1%	-2%	x	25µM*	3%	-3%
O=c1nc(-c2ccccc2)nc(-c2ccccc2)[nH]1	-7%	-8%	x	x	21%	-5%
Fc1cc(Br)ccc1Nc1c2c(nc3nc(-c4cccs4)nn13)CCCC2	-16%	-11%	x	x	x	4%
O=c1oc2ccccc2cc1-c1nc2c(s1)CCc1ccccc1-2	7%	4%	u	u	-15%	9%

Assay outcomes as filed in PubChem BioAssay.
